# From PubChem BioAssay (NCATS)
# Values joined by “and” are separate entries in the source; they are usually repeats but may differ in a detail not shown here. Equal entries are not always repeated. Records with an inconclusive call do not appear. A call without a number means that no potency is given here. Values without a mark were called inactive. Active and inactive are the calls of the source. Calls come from the whole dose curve; as a rule, active = well fitted curve in the direction sought with a large enough effect; inconclusive = small, poorly fitted or top-dose-only effect, or another doubt; inactive = no such curve, though single readings can be large; an effect the other way counts as inactive or inconclusive.
# Legend:
# [1] = Viability qHTS for spleen associated tyrosine kinase inhibitor (SYKi) naive MV4-11 cells (AID 1963823); note: nearly all actives have a fitted effect of over 40% in size; note: potency is the fitted concentration of half-maximal effect
# How it was run: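 qHTS, SYK inhibitor-naive MV4-11; 500 cells/well; 72 hr compound exposure, 37 C; CellTiter-Glo added, 10 min RT; luminescence read.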
# [2] = Viability qHTS for spleen associated tyrosine kinase inhibitor (SYKi) drug resistant MV4-11 cells (AID 1963824); note: nearly all actives have a fitted effect of over 35% in size; note: potency is the fitted concentration of half-maximal effect
# How it was run: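 SYK-inhibitor-resistant MV4-11 AML cells were seeded at 500 per well onto compound and cultured 72 hours (37 °C, 5% CO2). CellTiter-Glo was then added, and after 10 min at room temperature, luminescence gave viability.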
# [3] = Quantitative highthroughput screen to assess conditional lethalithy of NOMO1 cells grown in Human Plasma-Like Medium with dialyzed fetal bovine serum (HPLM+ds) (AID 1963878); note: nearly all actives have a fitted effect of over 35% in size
# How it was run: (§1)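 Each medium arm—HPLM with 10% dialyzed FBS, or RPMI1640 with 5 mM glucose and 10% untreated or dialyzed FBS—was screened against an 11-point, 3-fold compound titration for 48 h at 37 °C, with CellTiter-Glo luminescence as endpoint.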
# [4] = Quantitative highthroughput screen to assess conditional lethalithy of P12 Ichikawa cells grown in Human Plasma-Like Medium with dialyzed fetal bovine serum (HPLM+ds) (AID 1963879); conditions: Potency: viability; note: series mostly up to about 46 µM; nearly all actives have a fitted effect of over 35% in size
# How it was run: as §1
# [5] = Quantitative highthroughput screen to assess conditional lethalithy of NOMO1 cells grown in RPMI1640 with untreated serum (RPMI+s) (AID 1963876); note: nearly all actives have a fitted effect of over 35% in size
# How it was run: as §1
# [6] = Quantitative highthroughput screen to assess conditional lethalithy of NOMO1 cells grown in RPMI1640 with dialyzed fetal bovine serum (RPMI+ds) (AID 1963877); note: series mostly up to about 46 µM; nearly all actives have a fitted effect of over 30% in size
# How it was run: as §1
# [7] = Quantitative highthroughput screen to assess conditional lethalithy of P12 Ichikawa cells grown in RPMI1640 with dialyzed fetal bovine serum (RPMI+ds) (AID 1963880); conditions: Potency: P12-Ichikawa viability; note: nearly all actives have a fitted effect of over 35% in size
# How it was run: as §1
# [8] = Quantitative highthroughput screen to assess conditional lethalithy of P12 Ichikawa cells grown in RPMI1640 with untreated serum (RPMI+s) (AID 1963881); conditions: Potency: viability
# How it was run: as §1
# [9] = Quantitative highthroughput screen to assess conditional lethalithy of SEM cells grown in Human Plasma-Like Medium with dialyzed fetal bovine serum (HPLM+ds) (AID 1963882)
# How it was run: as §1
# [10] = Quantitative highthroughput screen to assess conditional lethalithy of SEM cells grown in RPMI1640 with unreated serum (RPMI+s) (AID 1963883); note: nearly all actives have a fitted effect of over 35% in size
# How it was run: as §1
# [11] = Quantitative highthroughput screen to assess conditional lethalithy of SEM cells grown in RPMI1640 with dialyzed fetal bovine serum (RPMI+ds) (AID 1963884)
# How it was run: as §1
# [12] = Cellular viability qHTS for adrenocortical cancer (ACC) cell line SW-13 (AID 1963989); conditions: SW-13 ACC cells viability, CellTiter-Glo, 48 h; activity (max response): active compounds read low;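 note: cells grown in serum-free medium with ITS supplement; nearly all actives have a fitted effect of over 65% in size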
# How it was run: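 Luminescent ATP read-out (CellTiter-Glo, 20 min at room temperature) measured metabolically competent SW-13 cells after 48 h compound treatment. Final concentrations spanned up to 46 uM; bortezomib served as positive control.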
# [13] = Cellular viability qHTS for adrenocortical cancer (ACC) cell line NCI-H295R (AID 1963990); note: nearly all actives have a fitted effect of over 60% in size
# How it was run: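 IC50 and maximal efficacy derive from four-parameter logistic modelling of titration curves, with reads scaled between DMSO-only wells (0%) and doxorubicin hydrochloride (100% inhibition). Compounds spanned up to 46 uM over 48 h.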
smiles,measurement,setting,value
O=C(NCCO)c1cccc(-c2cc(Nc3ccc(OC(F)(F)F)cc3)ncn2)c1,Potency,[1],6.51 µM (active)
same,Potency,[2],5.8 µM (active)
CCCCNc1ncc(C(=O)NCc2ccc(-n3ccnc3)cc2)c(NC2CCC(O)CC2)n1 (stereo unspecified),Potency,[1],0.092 µM (active)
same,Potency,[2],0.259 µM (active)
CC(C)=C[C@@H]1[C@H](CO[C@@H]2O[C@H](CO)[C@@H](O)[C@H](O)[C@H]2O)C1(C)C,Potency,[1],7.18 µM (active)
same,Potency,[2],4.53 µM (active)
N[C@@]1(C(=O)O)CC[C@H]2[C@H](C(=O)O)[C@H]21,Potency,[1],inactive
same,Potency,[2],inactive
O=C(CC(c1ccccc1)c1ccccc1)N1CCN(C(c2ccccc2)c2ccccc2)CC1,Potency,[1],13 µM (active)
same,Potency,[2],10.3 µM (active)
O=C(O)CCc1cccc(O[C@@H]2O[C@H](CO)[C@@H](O)[C@H](O)[C@H]2O)c1O,Potency,[1],inactive
same,Potency,[2],inactive
C=C1CC[C@@H]2[C@](C)(CO)[C@H](O)CC[C@@]2(C)[C@@H]1C/C=C1/C(=O)OCC1O (stereo partly specified),Potency,[1],2.91 µM (active)
same,Potency,[2],3.26 µM (active)
C[C@@H]1CC[C@]2(C(=O)O)CC[C@]3(C)C(=CCC4[C@]5(C)C(CC[C@]43C)C(C)(C)[C@@H](O)[C@H](O)[C@@H]5O)C2[C@]1(C)O (stereo partly specified),Potency,[1],inactive
same,Potency,[2],inactive
COc1c2cc(c(O[C@@H]3O[C@H](CO)[C@@H](O)[C@H](O)[C@H]3O)c1OC)CCCCC(O)CCc1ccc(O)c-2c1 (stereo partly specified),Potency,[1],inactive
same,Potency,[2],inactive
O=C(Nc1ccc(Cl)cc1F)c1ccccc1O,Potency,[1],9.2 µM (active)
same,Potency,[2],7.31 µM (active)
NC(=O)[C@H]1CCCCc2c1[nH]c1ccc(Cl)cc21,Potency,[1],inactive
same,Potency,[2],inactive
OC[C@@]1(O)CO[C@H](OC[C@H]2O[C@@H](OC(CCCCc3ccc(O)cc3)CCc3ccc(O)cc3)[C@H](O[C@H]3OC[C@](O)(CO)[C@H]3O)[C@@H](O)[C@@H]2O)[C@@H]1O (stereo partly specified),Potency,[1],inactive
same,Potency,[2],inactive
CCC(C)(O)C(O)C(=O)OCc1ccc(O[C@@H]2O[C@H](CO)[C@@H](O)[C@H](O)[C@H]2O)cc1 (stereo partly specified),Potency,[1],inactive
same,Potency,[2],inactive
CC1(C)CC[C@]2(C(=O)OC3OC(CO)C(O)C(O)C3O)CC[C@]3(C)C(=CCC4[C@@]5(C)CC[C@H](OC6OC(C(=O)O)C(O)C(OC7OC(CO)C(O)C(O)C7O)C6O)C(C)(C)C5CC[C@]43C)C2C1 (stereo partly specified),viability (% of control),[1],77.3% [at 9.25 µM]
same,"viability, % of control",[2],96.9% [at 9.25 µM]
COc1ccc2c3c1O[C@H]1C[C@@H](O)C=C[C@@]31CCN(C)C2,Potency,[1],inactive
same,Potency,[2],inactive
COc1cc(O)cc(C)c1C(=O)OC1C(CO)OC(n2ccc(=O)[nH]c2=O)C1OC(C)=O (stereo unspecified),Potency,[1],5.63 µM (active)
same,Potency,[2],inactive
CC(C)CCC[C@@H](C)[C@H]1CC[C@H]2[C@@H]3CC=C4C[C@@H](OC(=O)NCCN(C)C)CC[C@]4(C)[C@H]3CC[C@]12C,Potency,[1],20.6 µM (active)
same,Potency,[2],16.4 µM (active)
CC1(O)CCC2C(C3C1CCC3(C)O)C2(C)C (stereo unspecified),Potency,[1],inactive
same,Potency,[2],inactive
N#Cc1ccc(-c2c(-c3ncn[nH]3)sc(N3CCOCC3)c2C#N)c(F)c1,Potency,[1],3.26 µM (active) and 3.32 µM (active)
same,Potency,[2],2.06 µM (active) and 5.9 µM (active)
NC1CCCN(c2c(/C=C3\SC(=O)NC3=O)cccc2-c2ccccc2)C1 (stereo unspecified),Potency,[1],2.06 µM (active) and 3.72 µM (active)
same,Potency,[2],8.2 µM (active) and 13.2 µM (active)
O=C(NO)c1cnc(NC2(c3ccccc3)CC2)nc1,Potency,[1],5.25 µM (active)
same,Potency,[2],4.17 µM (active)
C=C1CC[C@@H](O)[C@]2(C)CC[C@H]3C(=C)C(=O)O[C@@H]3[C@@H]12,Potency,[1],18.4 µM (active)
same,Potency,[2],11.6 µM (active)
CC1C(O)C(O)C2C(C(=O)OCCc3ccc(O)cc3)=COC(O[C@@H]3O[C@H](CO)[C@@H](O)[C@H](O)[C@H]3O)C12 (stereo partly specified),Potency,[1],inactive
same,Potency,[2],inactive
O=C(/C=C/c1ccccc1)O[C@@H]1[C@@H](CO)O[C@@](CO)(O[C@H]2O[C@H](CO)[C@@H](O)[C@H](O)[C@H]2O)[C@H]1O,Potency,[1],inactive
same,Potency,[2],inactive
CC1CC(=O)[C@]2(O)C(C(=O)OCCc3ccc(O)cc3)=CO[C@@H](O[C@@H]3O[C@H](CO)[C@@H](O)[C@H](O)[C@H]3O)[C@H]12 (stereo partly specified),Potency,[1],inactive
same,Potency,[2],inactive
CC(=O)O[C@H]1[C@H](O[C@H]2CC[C@]34C[C@]35CC[C@]3(C)[C@@H]([C@@]6(C)CC[C@@H](C(C)(C)O)O6)[C@@H](O)C[C@@]3(C)[C@@H]5C[C@H](O[C@@H]3O[C@H](CO)[C@@H](O)[C@H](O)[C@H]3O)[C@H]4C2(C)C)OC[C@@H](OC(C)=O)[C@@H]1O,Potency,[1],inactive
same,Potency,[2],inactive
C=C1C(=O)OC2C=C(C)CC/C=C(\CO)CC(O)C12 (stereo unspecified),Potency,[1],10.3 µM (active)
same,Potency,[2],11.6 µM (active)
Cc1nc(N2CCN(C(=O)c3ccco3)CC2)c2c3c(sc2n1)CCCC3,Potency,[1],9.2 µM (active)
same,Potency,[2],14.6 µM (active)
COc1cc2c(cc1OC)-c1[nH]nc(Nc3cccc(F)c3)c1C2,Potency,[1],0.082 µM (active)
same,Potency,[2],0.0731 µM (active)
C=C1CC[C@@H]2[C@](C)(CO)[C@H](O)CC[C@@]2(C)[C@@H]1C/C=C1/C(=O)OC[C@@H]1O,Potency,[1],4.53 µM (active)
same,Potency,[2],3.21 µM (active)
CC1CC[C@]2(C(=O)O)CC[C@]3(C(=O)O)C(=CCC4[C@@]5(C)CC[C@H](O[C@@H]6O[C@H](CO)[C@@H](O)[C@H](O)[C@H]6O)C(C)(C)C5CC[C@]43C)C2C1C (stereo partly specified),Potency,[1],inactive
same,Potency,[2],inactive
C[C@@H]1C/C=C/C=C\C=C\C=C\[C@H](O[C@@H]2O[C@H](C)[C@@H](O)[C@H](N)[C@@H]2O)C[C@@H]2O[C@](O)(C[C@@H](O)C[C@H]3O[C@@H]3/C=C/C(=O)O1)C[C@H](O)[C@H]2C(=O)O,Potency,[1],inactive
same,Potency,[2],inactive
CC(C)(C)Nc1nc2cc(Cl)c(Cl)cc2nc1S(C)(=O)=O,Potency,[1],0.731 µM (active)
same,Potency,[2],0.731 µM (active)
C=C(C)C(=O)OC1CC2(C)OC(=CC2=O)C(=C)CC2OC(=O)C(=C)C12 (stereo unspecified),Potency,[1],0.255 µM (active)
same,Potency,[2],0.36 µM (active)
CC(O)(C#Cc1ccc2c(c1)N(c1nc(N)ncc1Cl)CC2)c1nccs1 (stereo unspecified),Potency,[3],inactive
same,Potency,[4],inactive
CC(C)[C@H](O)C(=O)N[C@@H](C)C(=O)N[C@@H]1C(=O)N(C)CCc2ccccc21,Potency,[1],inactive
same,Potency,[2],inactive
same,Potency,[5],inactive
same,Potency,[6],inactive
same,Potency,[3],inactive
same,Potency,[4],inactive
same,Potency,[7],inactive
same,Potency,[8],inactive
same,Potency,[9],inactive
same,Potency,[10],inactive
same,Potency,[11],inactive
same,activity (max response),[12],8.71%
same,Potency,[13],inactive
O=c1cc(N2CCOCC2)oc2c(-c3cccc4c3sc3ccccc34)cccc12,Potency,[1],1.48 µM (active)
same,Potency,[2],1.86 µM (active)
same,Potency,[5],inactive
same,Potency,[6],inactive
same,Potency,[3],inactive
same,Potency,[4],inactive
same,Potency,[7],inactive
same,Potency,[8],inactive
